Compound activity: PubChem, several laboratories
An excerpt weighted towards active compounds, which were near 5.9% of everything screened.
LANA-H2B inh – blocks KSHV LANA binding to histone H2A/H2B | Q9QR71 | cell-free LANA-H2A/H2B peptide, fluorescence polarization | inhibition, % (test concentration not listed) | actives 0.6% (n = 320,000); in the data active = inhibition mostly above about 10%, no sharp cut-off; inactive = mostly below about 6.7%
ABHD5-PLIN5 inh – blocks binding of human ABHD5 to perilipin-5; Q00G26+Q8WTS1; Split G. princeps luciferase complementation, luminescence, 4 h; inhibition, % at 4 µM; actives 0.78% (n = 360,000); AID 602281;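 active = inhibition above the mean inhibition across every tested compound plus 3 SD, cut at about 22% in these data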;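 note: 0% = DMSO only wells and the 100% control is not disclosed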
Rtt109 HAT inh – C. albicans Rtt109 histone acetyltransferase inhibition; Q5AAJ8; purified Rtt109/Vps75, ThioGlo CoA-SH fluorescence, 4 h; inhibition, % at 34.9 µM; actives 0.16% (n = 330,000); AID 540336;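 active = inhibition of at least 50% in every replicate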
PRMT1 inh – inhibitors of human PRMT1; Q99873; recombinant PRMT1, activity-based probe fluorescence polarization; inhibition, % at 2.79 µM; actives 1.3% (n = 370,000);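 active = inhibition above about 21% made by adding two undisclosed values, limit read from the data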
rCAG binder – binds r(CAG) RNA repeats; r(CAG) RNA repeat, TO-PRO-1 dye displacement fluorescence; actives 1.3% (n = 370,000); inhibition, % at 3 µM;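 active = inhibition above the plate cutoff, the mean of all test compounds on that plate plus 3 SD, cut at about 35% in these data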;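 note: 0% = DMSO alone and 100% = 100 µM mitoxantrone as full dye displacement; higher means more dye released from RNA so lower well fluorescence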
ALR H2O2 inh – inhibitors of human sulfhydryl oxidase ALR | actives 3.8% (n = 290,000) | purified ALR, DTT oxidation, H2O2 HRP-luminol luminescence | inhibition, % (no concentration beside the values) | P55789;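 active = mean replicate inhibition above about 79%, with every replicate also reaching it, limit read from the data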
Target sequence (P55789 whole entry, looked up): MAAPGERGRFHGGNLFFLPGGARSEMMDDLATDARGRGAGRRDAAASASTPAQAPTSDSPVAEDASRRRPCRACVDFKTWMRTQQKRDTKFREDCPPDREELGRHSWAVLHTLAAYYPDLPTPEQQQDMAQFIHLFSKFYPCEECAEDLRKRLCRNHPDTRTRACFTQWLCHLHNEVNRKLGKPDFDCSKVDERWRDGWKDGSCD
* hit, by the source's call; i = inactive; x = no result given; + = active, no number; ! = not active in a repeat.

SMILES	LANA-H2B inh	ABHD5-PLIN5 inh	Rtt109 HAT inh	PRMT1 inh	rCAG binder	ALR H2O2 inh
CCCC(=O)Nc1sc(C(=O)Nc2cccc(N)c2)c(C)c1C(=O)OC	-5	-2	2	-3	0	98*
COCCn1c(SCC(=O)Nc2ccc3[nH]c(=O)[nH]c3c2)nc2ccccc21	0	3	0	3	2	91*
CC(=O)OC[C@@H]1CN(Cc2ccccc2)C[C@H](n2cnc3c(NC4CCC4)ncnc32)O1	x	1	x	0	2	x
CSC1=C(C#N)C(=O)NC(c2ccccc2O)S1 (stereo not given)	-1	3	2	3	0	98*
Cc1cc([N+](=O)[O-])cc2c1NC(=O)C2(O)N1CCOCC1 (stereo not given)	58*	-15	6	0	1	-39
S=c1[nH]nc(COc2ccccc2)n1/N=C/c1ccc(Cl)cc1Cl	1	7	1	0	12	6
CCOC(=O)c1ccc(NC(=O)CN2C(=O)NC3(CCC(C)CC3)C2=O)cc1 (stereo not given)	1	0	-11	1	-6	-4
CCOC(=O)c1csc(-c2ccc(COC(=O)c3ccccc3)o2)n1	x	-7	x	x	x	x
CCOC(=O)/C=C1\CN(CCC(C)C)S(=O)(=O)c2ccccc21	2	5	-4	0	-9	20
Cc1cccc(NC(=S)NNC(=O)c2csc(C)c2)c1	3	-3	1	-3	5	85*
Cc1ccccc1NC(=O)C(NC1CCCCC1)C(C)C (stereo not given)	1	2	-7	0	-6	99*
NS(=O)(=O)c1cc2c(cc1Cl)NC=NS2(=O)=O	13*	-2	-6	-2	3	1
Cc1cccc(-n2c(CNC(=O)c3ccc(S(=O)(=O)N4CCCCC4)cc3)n[nH]c2=S)c1	-8	-1	-5	-7	8	21
CCCCn1c(N)c(N(CCOC)C(=O)c2oc3c(Cl)cccc3c2C)c(=O)[nH]c1=O	x	-2	x	0	4	x
COC(=O)C1CN(Cc2cn(Cc3ccccc3)nn2)CCS(=O)(=O)N1Cc1ccc(C)cc1 (stereo not given)	x	x	x	0	3	x
CC(=O)c1ccc(NC(=O)/C(=C\c2ccccc2)NC(=O)/C=C/c2ccccc2)cc1	7	5	2	-2	9	-10
Cc1c(C(=O)NCc2ccc3c(c2)OCO3)sc2nc(-c3ccccc3)cn12	-1	-10	-1	0	4	-5
CCOc1ccc(N(CC(=O)Nc2cccc(N(C)S(C)(=O)=O)c2)S(=O)(=O)c2ccccc2)cc1	25*	1	-8	-1	4	-3
O=[N+]([O-])c1ccccc1-c1ccc(CN2CCN(c3ccccc3)CC2)o1	2	1	8	23*	-4	20
CCn1c(SCC(=O)Nc2ccccc2-c2ccccc2)nnc1-c1cnccn1	x	x	x	-9	2	x
N#CCC(=O)Nc1ccc(C(=O)NCc2cccc(Cl)c2)cc1	11	2	-8	1	23	98*
CCc1cc2c(-c3ccccc3)cc(=O)oc2cc1OCC(C)=O	5	3	-4	2	-2	-4
COc1cccc(-c2sc3ccccc3c2-c2ccc(OCCN3CCCC3)cc2)c1	8	17	-2	-3	2	-7
O=C1c2cccc(O)c2C(=O)c2c(O)cccc21	-7	x	x	x	x	-10
COc1ccc(/C=N\NC(=O)CCN2CCN(c3ccccc3)CC2)cc1OC	1	-8	1	1	-7	98*
COc1ccc(C(=O)CC(=O)c2ccc(F)cc2)cc1	-7	-5	x	3	3	3
COc1ccc(NC(=O)CSc2nnc(Cc3ccccc3)c(=O)n2N)cc1OC	3	-8	3	8	4	93*
